This assay is described as follows: NCI Yeast Anticancer Drug Screen. Data for the mlh1 strain (AID 171).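 Note: 0% = growth of vehicle-treated control cultures of the same strain.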 Particulars: S. cerevisiae mlh1 strain growth inhibition, hits give high values. How it is done: Growth inhibition of yeast strains with defined genetic alterations is measured as a screen for potential anti-cancer activity. Selected strains with alterations in DNA damage repair or cell cycle control were exposed to compounds and growth inhibition was measured relative to vehicle treated controls. The strain used in this assay is mlh1

The record followed here is PubChem BioAssay (NCI).

The panel holds about 79,000 compounds, 15% with a hit somewhere; the sample as a whole holds those more often. A number with no mark means an inactive call. Activity calls are given as the source filed them. Cut-off read from the data, not from the text of the source: active = growth inhibition above about 70%; inactive = the rest.

For `Cc1ccc(Nc2n[nH]c(=S)s2)cc1`, the growth inhibition was -10% (at 1.2 µM); -34% (at 3.7 µM); -23% (at 11.0 µM); 29% (at 33.0 µM); 92% (active) (at 100.0 µM).

Take `CCCCCCSc1nc(COC(=O)NC)c(COC(=O)NC)n1C`: the growth inhibition reads like this: (at 1.2 µM) -1%; (at 3.7 µM) 0%; (at 11.0 µM) -2%; (at 33.0 µM) 32%; (at 100.0 µM) 99% (active).

`O=C(N/N=C\c1c(Cl)cccc1Cl)N/N=C/c1c(Cl)cccc1Cl`: the growth inhibition reads like this: (at 1.2 µM) -13%; (at 3.7 µM) -7%; (at 11.0 µM) -3%; (at 33.0 µM) -9%; (at 100.0 µM) -8%.

Regarding `CC(=O)Oc1ccc(C(=O)c2ccccc2)c(O)c1`, the growth inhibition was -2% (at 1.2 µM); -1% (at 3.7 µM); 0% (at 11.0 µM); 36% (at 33.0 µM); 96% (active) (at 100.0 µM).

Consider `CC1CCC2(C(=O)O)CCC3(C)C(=CCC4C5(C)CC(O)C(O)C(C)(CO)C5C(O)CC43C)C2C1C` (stereo not given), for which the growth inhibition is, setting by setting: (at 1.2 µM) -29%; (at 3.7 µM) -8%; (at 11.0 µM) -20%; (at 33.0 µM) -2%; (at 100.0 µM) 95% (active).

Turning to `O=[N+]([O-])c1cccc2nc3ccccc3c(NCCc3cccc[n+]3[O-])c12`, the growth inhibition (at 1.2 µM) was 0%; the growth inhibition (at 3.7 µM) was 3%; the growth inhibition (at 11.0 µM) was 20%; the growth inhibition (at 33.0 µM) was 50%; the growth inhibition (at 100.0 µM) was 89% (active).

Regarding `COc1ccc(N2CN(C)CSC2=S)cc1`, the growth inhibition reads like this: (at 1.2 µM) -53%; (at 3.7 µM) -52%; (at 11.0 µM) -48%; (at 33.0 µM) -3%; (at 100.0 µM) 57%.

Take `Nc1ccc2c(c1)sc1ccccc12`: the growth inhibition was 9% (at 1.2 µM); -4% (at 3.7 µM); -5% (at 11.0 µM); 21% (at 33.0 µM); 99% (active) (at 100.0 µM).
